Calls of active or inactive are those of the source. The calls were made as follows: active = hit-call score of the fitted dose curve at least 0.9, where 1 is the maximum; inactive = score below 0.9.
How the values were obtained:
[1] = BSK_hDFCGF_SRB: Viability Assessment in the BioMAP Diversity Plus: hDFCGF Assay (AID 2283061); conditions: primary human foreskin fibroblasts;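 also: cells exposed to compound for 24 h before the read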
Outline: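 SRB-based viability read on primary human skin fibroblasts at 24 h: TCA fixation, 0.1% dye, 560 nm. Gain or loss of signal is fitted against the DMSO negative control.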

[2] = read-out: TIMP metallopeptidase inhibitor 1 (TIMP1), TIMP1 (gene 7076); assay: BSK_hDFCGF_TIMP1: BioMAP Diversity Plus: hDFCGF Assay for TIMP metallopeptidase inhibitor 1 (TIMP1) Biomarker Activity (AID 2283062); conditions: primary human foreskin fibroblasts; actives raise or lower the signal
Outline: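 Bidirectional curve fitting against DMSO baseline yielded this endpoint, based on ELISA detection of TIMP-1 in primary human foreskin fibroblasts exposed to compound for 24 h.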

[3] = read-out: Monokine induced gamma interferon (MIG), CXCL9 (gene 4283); assay: BSK_hDFCGF_MIG: BioMAP Diversity Plus: hDFCGF Assay for Monokine induced gamma interferon (MIG) Biomarker Activity (AID 2283063); conditions: primary human foreskin fibroblasts; actives raise or lower the signal
Outline: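 Endpoint derived by bidirectional fitting relative to DMSO; MIG quantified via ELISA in primary human foreskin fibroblasts harvested 24 h after dosing.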

[4] = read-out: Vascular cell adhesion molecule 1 (VCAM1), VCAM1 (gene 7412); assay: BSK_hDFCGF_VCAM1: BioMAP Diversity Plus: hDFCGF Assay for Vascular cell adhesion molecule 1 (VCAM1) Biomarker Activity (AID 2283065); conditions: primary human foreskin fibroblasts; actives raise or lower the signal;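 as to AC50: VCAM-1 protein level quantified by ELISA after 24 h chemical exposure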
Outline: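 Measured after 24 h chemical treatment of primary human skin fibroblasts, VCAM-1 was detected by ELISA and concentration-response analysed in both directions versus DMSO vehicle.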

[5] = read-out: Plasminogen activator inhibitor-1 (PAI1), SERPINE1 (gene 5054); assay: BSK_hDFCGF_PAI1: BioMAP Diversity Plus: hDFCGF Assay for Plasminogen activator inhibitor-1 (PAI1) Biomarker Activity (AID 2283066); conditions: primary human foreskin fibroblasts; actives raise or lower the signal
Outline: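 Primary dermal fibroblasts (human foreskin), hDFCGF system; compound 24 h; PAI-1 by ELISA; bidirectional fit vs DMSO control.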

[6] = read-out: Intercellular Adhesion Molecule 1 (ICAM1), ICAM1 (gene 3383); assay: BSK_KF3CT_ICAM1: BioMAP Diversity Plus: KF3CT Assay for Intercellular Adhesion Molecule 1 (ICAM1) Biomarker Activity (AID 2283067); conditions: primary human keratinocytes with fibroblasts; actives raise or lower the signal
Outline: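 Bidirectional curve fitting against a DMSO baseline was applied to ICAM-1 ELISA signal from primary human skin co-cultures harvested 24 h after treatment, with SRB staining of parallel wells for overt cytotoxicity.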

[7] = read-out: Interferon-gamma inducible Protein 10 (IP10), CXCL10 (gene 3627); assay: BSK_KF3CT_IP10: BioMAP Diversity Plus: KF3CT Assay for Interferon-gamma inducible Protein 10 (IP10) Biomarker Activity (AID 2283068); conditions: primary human keratinocytes with fibroblasts; actives raise or lower the signal
Outline: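 ELISA read-out of IP-10 after 24 h chemical dosing of human skin primary co-culture (keratinocytes, foreskin fibroblasts). Gain or loss of signal relative to DMSO, bidirectional curve fit.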

[8] = BSK_KF3CT_SRB: Viability Assessment in the BioMAP Diversity Plus: KF3CT Assay (AID 2283069); conditions: primary human keratinocytes with fibroblasts;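 also: total protein by sulforhodamine B staining as a cytotoxicity measure; read 24 h after compound addition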
Outline: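 Human primary keratinocyte plus foreskin fibroblast co-culture exposed to chemicals for 24 h. Total protein measured by 0.1% sulforhodamine B staining after 10% TCA fixation, read at 560 nm; bidirectional fitting versus DMSO baseline.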

[9] = read-out: Interleukin-1 alpha (IL1a), IL1A (gene 3552); assay: BSK_KF3CT_IL1a: BioMAP Diversity Plus: KF3CT Assay for Interleukin-1 alpha (IL1a) Biomarker Activity (AID 2283070); conditions: primary human keratinocytes with fibroblasts; actives raise or lower the signal
Outline: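 Human keratinocyte plus foreskin fibroblast primary co-culture, sampled 24 h after chemical dosing. IL-1a measured by ELISA; responses fitted bidirectionally against DMSO baseline (negative control), so gain or loss of signal both count.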

[10] = read-out: TIMP metallopeptidase inhibitor 2 (TIMP2), TIMP2 (gene 7077); assay: BSK_KF3CT_TIMP2: BioMAP Diversity Plus: KF3CT Assay for TIMP metallopeptidase inhibitor 2 (TIMP2) Biomarker Activity (AID 2283071); conditions: primary human keratinocytes with fibroblasts; actives raise or lower the signal
Outline: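 Cells: human keratinocytes co-cultured with foreskin fibroblasts. Treat with chemical, 24 h. Measure TIMP-2 by ELISA; fit curves bidirectionally vs DMSO baseline.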

[11] = read-out: Transforming growth factor beta 1 (TGFb1), TGFB1 (gene 7040); assay: BSK_KF3CT_TGFb1: BioMAP Diversity Plus: KF3CT Assay for Transforming growth factor beta 1 (TGFb1) Biomarker Activity (AID 2283072); conditions: primary human keratinocytes with fibroblasts; actives raise or lower the signal
Outline: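 Primary human skin cells (keratinocytes, foreskin fibroblasts) were co-cultured, exposed to test chemical and sampled at 24 h. TGF-b1 levels were measured by ELISA and fitted bidirectionally relative to DMSO.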

[12] = read-out: C-C motif chemokine 2 (Homo sapiens) (UniProt P13500); assay: BSK_KF3CT_MCP1: BioMAP Diversity Plus: KF3CT Assay for Monocyte Chemoattractant Protein 1 (MCP1/CCL2) Biomarker Activity (AID 2283073); conditions: primary human keratinocytes with fibroblasts; actives raise or lower the signal
Outline: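 Biomarker MCP-1 is measured by ELISA in primary human keratinocytes co-cultured with foreskin fibroblasts, 24 h after chemical treatment; DMSO serves as the negative control and activity baseline.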

[13] = read-out: Matrix Metallopeptidase 9 (MMP9), MMP9 (gene 4318); assay: BSK_KF3CT_MMP9: BioMAP Diversity Plus: KF3CT Assay for Matrix Metallopeptidase 9 (MMP9) Biomarker Activity (AID 2283074); conditions: primary human keratinocytes with fibroblasts; actives raise or lower the signal
Outline: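 Keratinocyte plus foreskin fibroblast human primary skin co-culture was dosed with chemical and MMP-9 was quantified by ELISA 24 h later. Bidirectional curve fitting used DMSO as negative control and activity baseline.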

[14] = read-out: urokinase plasminogen activator (uPA), PLAU (gene 5328); assay: BSK_KF3CT_uPA: BioMAP Diversity Plus: KF3CT Assay for urokinase plasminogen activator (uPA) Biomarker Activity (AID 2283075); conditions: primary human keratinocytes with fibroblasts; actives raise or lower the signal
Outline: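 Human keratinocyte plus foreskin fibroblast primary co-culture exposed to chemical for 24 h. uPA levels were quantified by ELISA, and activity was fitted bidirectionally against a DMSO negative-control baseline.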

CD40, CD40 (gene 958) = assay: BSK_LPS_CD40: BioMAP Diversity Plus: LPS Assay for CD40 Biomarker Activity (AID 2283076); conditions: primary human HUVEC with PBMC; actives raise or lower the signal
Outline: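 Using a multiplexed primary human co-culture (umbilical vein endothelium plus PBMC), CD40 was read by ELISA 24 h after dosing, with cytotoxicity tracked by sulforhodamine B staining of parallel cultures and activity fitted bidirectionally versus DMSO.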

[15] = read-out: E-selectin (Homo sapiens) (UniProt P16581); assay: BSK_LPS_Eselectin: BioMAP Diversity Plus: LPS Assay for Eselectin Biomarker Activity (AID 2283077); conditions: primary human HUVEC with PBMC; actives raise or lower the signal
Outline: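 Dose chemical onto LPS-driven HUVEC/PBMC co-culture; after 24 h, run ELISA for E-selectin; fit up- and down-going responses relative to DMSO control.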

[16] = read-out: Interleukin-8 (IL8), CXCL8 (gene 3576); assay: BSK_LPS_IL8: BioMAP Diversity Plus: LPS Assay for Interleukin-8 (IL8) Biomarker Activity (AID 2283078); conditions: primary human HUVEC with PBMC; actives raise or lower the signal
Outline: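 In this LPS system, chemical-treated human umbilical vein endothelium/PBMC co-cultures were harvested at 24 h for IL-8 ELISA.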

[17] = BSK_LPS_SRB: Viability Assessment in the BioMAP Diversity Plus: LPS Assay (AID 2283079); conditions: primary human HUVEC with PBMC;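 also: total protein by sulforhodamine B absorbance as a cytotoxicity measure; measured one day after compound addition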
Outline: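 Cytotoxicity endpoint in human endothelial–PBMC co-culture: 24 h exposure, then SRB (0.1%) staining, 560 nm read.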

[18] = read-out: Interleukin-1 alpha (IL1a), IL1A (gene 3552); assay: BSK_LPS_IL1a: BioMAP Diversity Plus: LPS Assay for Interleukin-1 alpha (IL1a) Biomarker Activity (AID 2283080); conditions: primary human HUVEC with PBMC; actives raise or lower the signal
Outline: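 Primary human HUVEC and PBMC co-culture stimulated with LPS is dosed and harvested at 24 h. Both increases and decreases in ELISA-measured IL-1a are scored relative to DMSO.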

Measured: AC50

Chain of E-selectin (Homo sapiens) (P16581 whole entry, looked up): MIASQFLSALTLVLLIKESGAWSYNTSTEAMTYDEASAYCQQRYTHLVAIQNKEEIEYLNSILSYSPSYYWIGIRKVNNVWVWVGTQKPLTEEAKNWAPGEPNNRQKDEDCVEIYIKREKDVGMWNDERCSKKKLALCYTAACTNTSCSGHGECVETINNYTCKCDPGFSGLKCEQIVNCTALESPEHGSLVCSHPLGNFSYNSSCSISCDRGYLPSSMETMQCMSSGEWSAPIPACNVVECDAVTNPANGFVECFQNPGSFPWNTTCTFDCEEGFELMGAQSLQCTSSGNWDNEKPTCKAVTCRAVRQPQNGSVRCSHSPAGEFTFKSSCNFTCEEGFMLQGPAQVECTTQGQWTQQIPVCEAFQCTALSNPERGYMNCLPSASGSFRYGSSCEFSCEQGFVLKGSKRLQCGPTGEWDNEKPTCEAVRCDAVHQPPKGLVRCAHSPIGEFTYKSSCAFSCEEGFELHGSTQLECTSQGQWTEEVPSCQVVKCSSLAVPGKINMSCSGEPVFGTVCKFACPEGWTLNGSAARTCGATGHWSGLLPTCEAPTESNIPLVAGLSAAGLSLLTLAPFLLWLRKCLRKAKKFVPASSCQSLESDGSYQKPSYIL

CCc1cccc(CC)c1N
inactive: all assays above

c1ccc2ncccc2c1
inactive: all assays above

FC(F)C(F)(F)COCC1CO1 (configuration not stated)
not listed: [11]
inactive: all other assays above

O=S(=O)(O)c1ccc(N=Nc2c(O)ccc3cc(S(=O)(=O)O)ccc23)cc1
inactive: all assays above

NNC(=O)c1ccncc1
inactive: all assays above

CCCCCCCCN(C)C
inactive: all assays above

Cn1cc[nH]c1=S
inactive: all assays above

O=C(NO)C1(NS(=O)(=O)c2ccc(Oc3ccc(F)cc3)cc2)CCOCC1
inactive: all assays above

NCC(F)(F)C(F)(F)C(F)(F)C(F)(F)F
not listed: [11]
inactive: all other assays above

CCCc1ccccc1
inactive: all assays above

FC(F)=C(F)C(F)(F)C(F)(F)C(F)(F)C(F)(F)C(F)(F)C(F)(F)F
not listed: [11]
inactive: all other assays above

CCCCN1C(=O)[C@@H]([C@H](O)C2CCCCC2)NC(=O)C12CCN(Cc1ccc(Oc3ccc(C(=O)O)cc3)cc1)CC2
active: [1] 20 µM | [4] 31 µM
inactive: all other assays above

O=C1CN(N=Cc2ccc([N+](=O)[O-])o2)C(=O)N1
inactive: all assays above

Nc1ccn([C@@H]2O[C@H](CO)[C@@H](O)[C@@H]2O)c(=O)n1
inactive: all assays above

CCCCCOC(C)=O
inactive: all assays above

From PubChem BioAssay (EPA / NIEHS)
